Data from PubChem BioAssay (EPA / NIEHS).
Calls of active or inactive are those of the source. The calls were made as follows: active = hit-call score of the fitted dose curve at least 0.9, where 1 is the maximum; inactive = score below 0.9.

Test: ATG_MRE_CIS: Attagene CIS-FACTORIAL HepG2 Assay for human Metal Responsive Element (MRE) (AID 2282954)
Details: HepG2 MRE cis-reporter transcription, Attagene multiplex; actives raise or lower the signal
How it was run: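 HepG2 cells transiently transfected with cis-element-driven reporter units; mRNA measured 24 h after dosing. Reporter transcripts quantified by RT-PCR, FAM labelling, HpaI digestion and capillary electrophoresis; bidirectional fit versus DMSO.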

outcome, inactive:
CC1(C)S[C@@H]2[C@H](NC(=O)[C@H](N)c3ccccc3)C(=O)N2[C@H]1C(=O)O, Cc1cc(C)c(S(=O)(=O)O)cc1N=Nc1cc(S(=O)(=O)O)c2ccccc2c1O, CC1=NN(c2cc(Cl)c(S(=O)(=O)O)cc2Cl)C(=O)C1N=Nc1ccc(S(=O)(=O)O)cc1 (stereo not given), O=C(O)Cc1c[nH]c2ccccc12, NCc1ccccc1, O=[N+]([O-])c1ccc2nc[nH]c2c1, CCCCn1cc[n+](C)c1, CC(C)CC(=O)O, C[Si](C)(C)O[Si](C)(C)O[Si](C)(C)C, Cc1cc(O)cc(C)c1Cl, CC(C)n1c(/C=C/[C@@H](O)C[C@@H](O)CC(=O)O)c(-c2ccc(F)cc2)c2ccccc21, CC1=C(CC=O)C(C)(C)CCC1, CC(O)(P(=O)(O)O)P(=O)(O)O, Cc1ccccc1S(N)(=O)=O, C1=CCC=C1, CCCOCCC, CC/C=C\CC1=C(C)CCC1=O, COC(OC)C(C)c1ccccc1 (stereo not given), COCCCN, CC1=CCCC(C)(C)C12CCC(C)O2 (stereo not given), CC(=O)c1nccs1, O=C(O)c1nc(Cl)c(Cl)c(Cl)c1Cl, CC=CC(=O)O

AC50, active:
CCCCCCCCCCC1CO1 (stereo not given) 152 µM, C[C@H]1C[C@H]2[C@@H]3CCC4=CC(=O)C=C[C@]4(C)[C@@]3(F)[C@@H](O)C[C@]2(C)[C@@]1(O)C(=O)CO 80.1 µM
